The panel holds about 83,000 compounds, 20% with a hit somewhere; the sample as a whole holds those more often.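 Assay: single dose, 48 h. Readout: percent growth (0 = no net growth; negative = cell death). Active: <10.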 Values without a mark were called inactive. Activity calls are given as the source filed them.
Key:
Assay in all cases: NCI-60 one-dose screen, 48 h (100 = growth as untreated, 0 = no growth, -100 = all killed)
Conditions in all cases: 10 µM unless noted
NCI-H23 lung = tested on: NCI-H23 lung
NCI-H226 lung = tested on: NCI-H226 lung
NCI-H322M lung = tested on: NCI-H322M lung
HOP-62 NSCLC = tested on: HOP-62 NSCLC
NCI-H460 lung = tested on: NCI-H460 lung
786-0 renal = tested on: 786-0 renal
MDA-MB-231 breast = tested on: MDA-MB-231 breast
SF-268 CNS = tested on: SF-268 CNS
SF-539 CNS = tested on: SF-539 CNS
M14 melanoma = tested on: M14 melanoma
PC-3 prostate = tested on: PC-3 prostate
UACC-62 melanoma = tested on: UACC-62 melanoma
SK-MEL-28 melanoma = tested on: SK-MEL-28 melanoma
UO-31 renal = tested on: UO-31 renal
OVCAR-5 ovarian = tested on: OVCAR-5 ovarian
OVCAR-3 ovarian = tested on: OVCAR-3 ovarian
NCI/ADR-RES ovarian = tested on: NCI/ADR-RES ovarian
SW-620 colon = tested on: SW-620 colon
MCF7 breast = tested on: MCF7 breast
KM12 colon = tested on: KM12 colon

Structure (SMILES)	growth (NCI-H23 lung)	growth (NCI-H226 lung)	growth (NCI-H322M lung)	growth (HOP-62 NSCLC)	growth (NCI-H460 lung)	growth (786-0 renal)	growth (MDA-MB-231 breast)	growth (SF-268 CNS)	growth (SF-539 CNS)	growth (M14 melanoma)	growth (PC-3 prostate)	growth (UACC-62 melanoma)	growth (SK-MEL-28 melanoma)	growth (UO-31 renal)	growth (OVCAR-5 ovarian)	growth (OVCAR-3 ovarian)	growth (NCI/ADR-RES ovarian)	growth (SW-620 colon)	growth (MCF7 breast)	growth (KM12 colon)
Nc1ccc([N+](=O)[O-])c2c1Oc1ccccc1O2	94.3%	87.4%	93.9%	90.9%	111%	82.7%	97%	107%	89.7%	106%	101%	81.7%	116%	10%	88.1%	88.3%	99.4%	104%	101%	99.8%
N#C[Se]CCN1C(=O)C2C(C1=O)[C@H]1C=C[C@@H]2S1 (some centres undefined)	-11.7% (active)	-54.6% (active)	-1.58% (active)	-63.3% (active)	2.86% (active)	-30.5% (active)	-40.5% (active)	-45.2% (active)	-70.5% (active)	-13.6% (active)	5.36% (active)	18.9%	-19.2% (active)	-90.7% (active)	14.7%	-64.6% (active)	-10.7% (active)	42.9%	5.71% (active)	15.2%
O=C(c1cccs1)C1NO[N+]([O-])=C1c1cccs1 (centres undefined)	4.55% (active)	-0.733% (active)	110%	89.6%	82.3%	0.474% (active)	86.2%	109%	36.3%	-40.2% (active)	57.1%	88.7%	65.8%	-83.3% (active)	114%	-10.4% (active)	47.5%	-91.9% (active)	81.8%	74.8%
C/C(=C\c1cc(C(F)(F)F)n(-c2ccc(N)cc2)n1)[C@@H]1C[C@@H]2O[C@]2(C)CCC[C@H](C)[C@H](O)[C@@H](C)C(=O)C(C)(C)[C@@H](O)CC(=O)O1	24.4%	38.9%	22.2%	19.2%	3.04% (active)	8.49% (active)	0.97% (active)	6.48% (active)	-18.5% (active)	-14.3% (active)	9.42% (active)	26.8%	39.1%	26.6%	14.7%	-0.038% (active)	7.67% (active)	26.5%	7.93% (active)	5.68% (active)
COc1cccc2c1C(=O)c1c(O)c3c(c(O)c1C2=O)CC(O)(/C(C)=N/NC(=O)CCC(=O)N/N=C(\C)C1(O)Cc2c(O)c4c(c(O)c2C(OC2CC(N)C(O)C(C)O2)C1)C(=O)c1c(OC)cccc1C4=O)CC3OC1CC(N)C(O)C(C)O1 (centres undefined)	-44.8% [5 µM] (active)	-68.1% [5 µM] (active)	-31.6% [5 µM] (active)	-31.3% [5 µM] (active)	-44.3% [5 µM] (active)	-14.4% [5 µM] (active)	8.46% [5 µM] (active)	-17.3% [5 µM] (active)	-39.2% [5 µM] (active)	-55.7% [5 µM] (active)	-19.3% [5 µM] (active)	-85.4% [5 µM] (active)	-56.3% [5 µM] (active)	-7.96% [5 µM] (active)	-15.4% [5 µM] (active)	-47.3% [5 µM] (active)	71.8% [5 µM]	-23.5% [5 µM] (active)	2.38% [5 µM] (active)	-29.8% [5 µM] (active)
O1[As]2O[As]3O[As]1O[As](O2)O3	6.46% (active)	0.918% (active)	38.2%	-41.6% (active)	3.94% (active)	10.7%	-22.8% (active)	5.42% (active)	-4.27% (active)	-24.2% (active)	10.7%	-53.3% (active)	-17.6% (active)	-7% (active)	18.7%	-35.3% (active)	13.8%	4.74% (active)	6.19% (active)	39%
COc1ccc(C(c2ccc(OC)cc2)C(Cl)(Cl)Cl)cc1	81.9%	96.9%	106%	83.1%	91.8%	74.4%	93%	88.6%	79.5%	84.5%	68.7%	84.7%	103%	53.4%	91.9%	–	89.6%	89.4%	92.6%	83.8%
C/C(=C\C(=O)O[C@H]1[C@@H]2[C@H](C)CC[C@H]2[C@]2(C)O[C@@]1(C1CCCCC1)C[C@H]2OC(=O)CO)c1ccccc1	50.8%	41.1%	84.5%	55.1%	13.7%	-16% (active)	55.5%	26%	77.2%	47.4%	17.9%	63.2%	64.6%	-47.2% (active)	82.9%	44.4%	7.73% (active)	43.1%	3.04% (active)	38.2%
Cc1cccc(N(C)c2cccc3c2C(=O)[Se]C3)c1C	31.2%	36.6%	72.8%	18.8%	62.8%	78%	53.6%	52.4%	56.4%	26.7%	66.7%	64.6%	75.6%	23%	25.5%	66.3%	13.6%	67.1%	49.6%	14.6%
O=C(CCl)NCNC(=O)CCl	97.8%	112%	100%	97.2%	103%	107%	99.7%	98.1%	101%	91.5%	86.4%	82%	93.7%	93.5%	115%	105%	103%	100%	85.1%	104%
CCCCCCCCCCOc1ccc(C(=O)Oc2ccc(CSP3(=O)OCC4OC(n5ccc(=O)[nH]c5=O)C(F)C4OP(=O)(O)OCC4OC(n5cnc6c(N)ncnc65)C(F)C4O3)cc2)cc1 (centres undefined)	103%	75.5%	84.8%	111%	108%	98.6%	111%	104%	23.1%	90.7%	103%	111%	113%	98.5%	116%	97.6%	105%	115%	95.5%	103%
CCOC(=O)Nc1cc(Cl)c([N+](=O)[O-])c(NC(=O)OCC)n1	87.8%	100%	97.1%	126%	109%	104%	108%	75.2%	107%	84.8%	92.2%	82.6%	79%	99.5%	104%	103%	102%	71.3%	51.4%	71.3%
CC(=O)Nc1ccc(Cc2ccc(NC(C)=O)cc2)cc1	107%	107%	108%	94.1%	104%	101%	105%	117%	104%	99.9%	71.4%	107%	109%	78%	90.7%	119%	95.9%	117%	99.8%	139%
Nc1ncnc2c1c(C(=O)NO)cn2C1OC(CO)C(O)C1O (centres undefined)	-4.58% (active)	13.6%	3.28% (active)	5.73% (active)	-21.6% (active)	9.38% (active)	-6.16% (active)	-24.7% (active)	-32.4% (active)	-53.8% (active)	-20.9% (active)	-86.1% (active)	-52.3% (active)	-58.2% (active)	16.5%	-49.3% (active)	2.24% (active)	-3.16% (active)	-47.3% (active)	-29.9% (active)
CO[C@@H]([CH2][Hg][S]C#N)[C@@H]([CH2][Hg][S]C#N)OC	92.3%	106%	101%	99.8%	127%	120%	96.1%	100%	125%	81.3%	78.8%	88.9%	104%	94.6%	107%	-100% (active)	93.7%	22.3%	31%	107%

From PubChem BioAssay (NCI)
